Source: PubChem (several laboratories)
FBA Mtb inh: inhibits M. tuberculosis FBA enzyme; purified M. tuberculosis FBA, fluorescence read-out; inhibition, % at 1 µM; hit rate 2.3% among 360,000; AID 588726; in the data active = inhibition above about 27%;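 also: 0% = vehicle and 100% = reference inhibitor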
Bead autofluor: counter-screen for toxin protease inhibitors: compound fluorescence; compound autofluorescence counterscreen, microsphere flow cytometry; active compounds read high; fluorescence intensity (test concentration not listed); hit rate 3.1% among 360,000; AID 624483; in the data active = fluorescence intensity above about 16000; inconclusive = no clear call, values can overlap the other calls
Anthrax LF inh2: blocks Bacillus anthracis lethal factor protease. P15917. inhibition, % at 10 µM. multiplex microsphere protease cleavage assay, LF. hit rate 0.12% among 360,000; also: plate controls were buffer without enzyme for full effect and enzyme alone for no effect
Target sequence (P15917 whole entry, looked up): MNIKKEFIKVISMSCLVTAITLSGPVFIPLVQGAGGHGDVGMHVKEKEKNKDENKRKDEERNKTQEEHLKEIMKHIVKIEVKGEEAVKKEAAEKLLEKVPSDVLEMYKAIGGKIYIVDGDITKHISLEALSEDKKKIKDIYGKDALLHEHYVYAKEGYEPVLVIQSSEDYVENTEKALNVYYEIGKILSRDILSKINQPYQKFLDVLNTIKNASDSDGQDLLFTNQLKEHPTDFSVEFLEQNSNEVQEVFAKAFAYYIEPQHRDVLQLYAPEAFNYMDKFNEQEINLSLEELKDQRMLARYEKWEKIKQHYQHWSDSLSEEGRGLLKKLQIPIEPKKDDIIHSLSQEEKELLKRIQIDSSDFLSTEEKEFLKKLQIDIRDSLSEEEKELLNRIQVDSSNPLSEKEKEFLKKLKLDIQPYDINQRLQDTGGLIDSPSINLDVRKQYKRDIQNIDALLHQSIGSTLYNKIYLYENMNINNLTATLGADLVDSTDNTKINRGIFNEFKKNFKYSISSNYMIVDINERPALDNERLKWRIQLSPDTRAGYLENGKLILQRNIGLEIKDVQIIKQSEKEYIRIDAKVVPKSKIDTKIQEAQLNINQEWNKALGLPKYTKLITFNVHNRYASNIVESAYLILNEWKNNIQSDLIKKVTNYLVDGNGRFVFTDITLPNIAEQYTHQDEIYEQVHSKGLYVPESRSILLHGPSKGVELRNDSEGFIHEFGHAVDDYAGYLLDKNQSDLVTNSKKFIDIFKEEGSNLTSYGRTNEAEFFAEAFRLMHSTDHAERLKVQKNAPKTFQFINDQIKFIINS
GDH-TPI counter: GDH-TPI coupled enzyme inhibition counter-screen; GDH-TPI coupled enzyme counterscreen, NADH absorbance; inhibition, % at 4.8 µM; hit rate 1.2% among 360,000; in the data active = inhibition above about 30%;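 also: 0% = DMSO wells and 100% = wells lacking the enzyme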
BoNT-A LC inh2: blocks Botulinum neurotoxin A light chain protease; multiplex microsphere protease substrate cleavage, flow cytometry; inhibition, % at 10 µM; hit rate 0.17% among 360,000; also: plate controls were buffer without enzyme for full effect and enzyme alone for no effect
BoNT-F LC inh: BoNT F light chain protease inhibition; Multiplex microsphere protease cleavage assay, flow cytometry; AID 588497; inhibition, % at 10 µM; hit rate 0.22% among 360,000; in the data active = inhibition above about 35%, passing the limit was not always enough; inconclusive = no clear call, values can overlap the other calls; also: plate controls were buffer without enzyme for full effect and enzyme alone for no effect
Numbers without * were called inactive; ? = inconclusive; / = not tested or not shown; + = active, no number. This is a sample that favours compounds with a hit; in the whole collection about 6.7% have one here. Rule as the data show it, unless noted: active = inhibition above about 30%; inconclusive = no clear call, values can overlap the other calls; inactive = below that.

SMILES | FBA Mtb inh | Bead autofluor | Anthrax LF inh2 | GDH-TPI counter | BoNT-A LC inh2 | BoNT-F LC inh
COc1ccccc1N1CCN(Cc2cccc(OC)c2O)CC1 | 1.5 | 21009* | -6.4 | -7.0 | 7.1 | 7.8
CCC(C)Nc1nc(N)c([N+](=O)[O-])c(Nc2ccccc2OC)n1 (stereo not drawn) | 1.7 | / | / | 39.3* | / | /
CCC1Oc2ccc(C)cc2N(CC(=O)N(Cc2ccc3c(c2)OCO3)CC2CCCO2)C1=O (stereo not drawn) | 2.6 | 24977* | 1.9 | -1.2 | -2.5 | -4.5
COc1ccc(/C=C2\SC(=Nc3ccccc3Cl)NC2=O)c(OC)c1 | -5.0 | 3613 | -1.4 | 17.0 | -0.6 | -6.8
Cc1cccn2c(=O)c(C=O)c(N3CCCCCC3)nc12 | -1.1 | 19642* | -4.2 | 9.9 | 0.9 | 0.9
O=C(CN1CCOCC1)Nc1ccc(Cl)cc1 | 0.7 | 3809 | -4.1 | -8.6 | 1.6 | ?
O=[N+]([O-])c1ccc(NC(=S)NCc2ccncc2)cc1 | -4.3 | 2549 | -1.5 | 12.6 | 0.3 | 2.1
COC(=O)c1cc(C#N)c(OC(C)C)nc1C | -2.1 | 2022 | 0.2 | 1.9 | 0.3 | 0.5
CCCc1cc(=O)oc2c(CNc3ccc(OCC)cc3)c(O)ccc12 | 164.8* | 4127 | 2.2 | 9.0 | -3.2 | -13.5
CCn1cc(/C=C(\NC(=O)c2ccccc2F)C(=O)NCCN2CCOCC2)c2ccccc21 | -6.0 | 5199 | -1.2 | 32.8* | 1.0 | 5.4
NC(=O)CSc1nnc(-c2ccc(S(=O)(=O)N3CCCC3)cc2)o1 | 2.7 | 10271 | -0.2 | -9.8 | -0.4 | 3.0
CCOc1ccc(OCCNC(=O)c2ccc3c(c2)nnn3CC)cc1 | 2.2 | 6162 | -1.4 | 3.2 | 1.4 | -4.8
CCC(C)NC(=O)CSc1nc2ccccc2c(=O)n1CCCC(=O)NCC1CCCO1 (stereo not drawn) | 0.2 | 22505* | -2.1 | 10.7 | ? | -2.1
CCNC(=S)N/N=C(\C)c1ccc(Cl)s1 | -0.9 | 2216 | -0.5 | 31.0* | -1.0 | -5.9
CCc1nc2ccc(C(=O)Nc3cccc(NS(C)(=O)=O)c3)cn2c1N(C=O)CCC(C)C | -2.0 | 4638 | -0.8 | 0.9 | -1.3 | -1.3
Cc1cc(C)cc(NC(=O)C2CCCN2S(=O)(=O)c2ccc3c(c2)n(C)c(=O)c(=O)n3C)c1 (stereo not drawn) | 0.6 | 6460 | 6.4 | 17.8 | -0.1 | -7.8
CN(C)CCNc1ncnc2sc(-c3ccccc3)cc12 | 15.6 | 3872 | -2.7 | 1.9 | 1.3 | -12.6
O=C(NCc1ccco1)c1cc(C(=O)C2CC2)c[nH]1 | -2.5 | 21145* | 0.7 | -2.9 | ? | -3.0
O=C(Nc1ccccc1)N1CCCC1 | 4.9 | 23605* | -2.0 | 2.1 | 0.2 | 1.4
CCn1cc(C(=O)NCc2ccco2)c(=O)c2cc(S(=O)(=O)N3CCc4ccccc4C3)ccc21 | 0.0 | 20784* | -2.1 | 12.1 | -1.3 | -1.5
NC(=O)COC(=O)c1ccc(-c2ccc(O)cc2)cc1 | 3.1 | 4977 | -6.3 | 12.5 | 0.3 | 1.4
CC(C)NC(=O)CCNS(=O)(=O)c1ccc(Br)cc1 | 0.6 | 24137* | -1.0 | -6.3 | -2.6 | -2.8
COc1cc2ccccc2cc1C(=O)OCC(=O)N(C)c1c(N)n(Cc2ccccc2)c(=O)[nH]c1=O | 19.7 | ? | -2.1 | 11.3 | 2.0 | 4.4
Cc1ccc([N+](=O)[O-])cc1N=Cc1ccc(Br)s1 | 2.4 | 20554* | -4.7 | -3.1 | 0.4 | 1.5
O=C(COc1ccc2c3c(c(=O)oc2c1)CCCC3)NCc1ccncc1 | 12.3 | 2985 | 5.2 | 7.4 | 9.5 | 6.9
SMILES | FBA Mtb inh | Bead autofluor | Anthrax LF inh2 | GDH-TPI counter | BoNT-A LC inh2 | BoNT-F LC inh
O=[N+]([O-])c1ccccc1C=NNc1ccccc1 | -2.9 | 3916 | 2.9 | 8.8 | -0.3 | -6.7
Cc1ccc(Cn2c(CN3CC(C)OC(C)C3)nc3c2c(=O)[nH]c(=O)n3C)cc1 (stereo not drawn) | 3.5 | 20485* | -3.0 | -9.3 | 0.1 | 0.5
CCOC(=O)N1CCN(C(=O)c2cc3c(s2)-c2ccccc2OC3)CC1 | 146.9* | 5587 | 2.8 | 23.2 | 0.7 | -2.8
COc1ccc(CNC(=O)[C@H](C)NC(=O)C2CCN(S(=O)(=O)c3ccc(C)cc3)CC2)cc1 | -1.5 | 18265* | -9.4 | 4.1 | ? | 5.8
N#Cc1nc(-c2ccc(F)cc2)oc1N1CCC(C(N)=O)CC1 | + | 3148 | -3.0 | 18.6 | -2.1 | -5.6
COc1ccc2c(c1)-c1ccccc1S(=O)(=O)N2C(C)=O | 30.7* | 13087 | -3.0 | 13.4 | -0.8 | -20.2
CCn1c(=Nc2ccc(N3CCOCC3)cc2)ccc2ccccc21 | 0.9 | 4165 | -5.5 | 9.7 | -0.8 | -14.8
Cc1ccc2c(CN3CCN(CCO)CC3)cc(=O)oc2c1C | -0.6 | 10459 | 2.9 | 2.4 | 0.2 | 7.4
COCCn1c(-c2cccs2)nc2nc3ccccc3nc21 | + | 3712 | 13.4 | 19.2 | 5.7 | 16.6
Cc1cc(F)ccc1NC(=O)c1cc(S(=O)(=O)N2CCOCC2)cn1C | 0.1 | 6169 | 0.8 | 7.2 | 0.1 | -9.0
Nc1ccc(O)c(-c2nc3ccccc3s2)c1 | 4.2 | 3827 | -2.5 | 22.8 | 4.1 | ?
CC1Oc2ccccc2N(CC(=O)N2CCCc3ccccc32)C1=O (stereo not drawn) | 0.2 | 18633* | -16.5 | 0.0 | 11.4 | 12.7
COc1ccc2cc(-c3ccccc3F)ncc2c1 | 7.9 | 4267 | -1.3 | 3.5 | 0.6 | -3.6
O=C(Cn1ncc2c3ccccc3n(Cc3ccccc3)c2c1=O)NCCCN1CCCC1 | 8.4 | 5541 | 0.5 | 8.9 | -1.8 | -2.2
COc1ccc2c(c1)CCC1C2=NN(/C(C)=C\C(C)=O)C1c1ccc(F)cc1 (stereo not drawn) | 0.3 | 34486* | ? | -6.5 | ? | ?
CSc1nsc(SC)c1NC(=O)OCCc1ccccn1 | -1.0 | 2460 | -1.7 | 7.8 | -0.3 | -7.9
O=C(CC(=O)c1ccccc1)Nc1cc([N+](=O)[O-])ccc1Cl | -0.5 | 3726 | 0.9 | 30.8* | ? | ?
COc1cc(C(=O)NC2CCCc3ccccc32)cc(OC)c1OC (stereo not drawn) | -0.5 | 4408 | -2.2 | -5.2 | 1.0 | -5.5
CS(=O)(=O)Nc1ccc(C2=NN(S(=O)(=O)c3ccccc3)C(c3cccs3)C2)cc1 (stereo not drawn) | -3.6 | 4757 | 1.1 | 6.2 | 0.9 | -5.8
COc1cc(/C=N/NC(=O)c2cc(-c3ccccc3)nc3ccccc23)ccc1O | 7.6 | 3759 | -9.6 | 45.7* | 0.1 | 17.3
CC(=O)Nc1ccc(NC(=O)COc2cc(C)cc3oc(=O)cc(C)c23)cc1 | 2.0 | 5647 | 1.9 | 3.1 | -2.4 | -6.4
CCCN1CCN(C(=O)c2cc3c(s2)-c2ccccc2OC3)CC1 | 186.4* | 4129 | 7.4 | 32.7* | 1.4 | 1.2
C=CCN(c1ccccc1)S(=O)(=O)c1cccc(C(=O)Oc2ccc3c(C)cc(=O)oc3c2)c1 | + | 2236 | -2.2 | -4.0 | -0.1 | -5.2
